What was measured:
Assay in all cases: DAPPL (digital affinity profiling via proximity ligation, sequencing); 10 mM Tris-HCl pH 7.5, 50 mM NaCl, 1 mM DTT, 4% glycerol, room temperature, 30 min; GST-TFs on glutathione beads, 16-mer random dsDNA library, 0.1% formaldehyde crosslink after washing; high values mean tight binding
[1] = target: T1, FLI1 (Homo sapiens, UniProt Q01543 1-452); settings: protein: recombinant; tags: N-terminal GST; dsDNA, one strand shown
T1 sequence: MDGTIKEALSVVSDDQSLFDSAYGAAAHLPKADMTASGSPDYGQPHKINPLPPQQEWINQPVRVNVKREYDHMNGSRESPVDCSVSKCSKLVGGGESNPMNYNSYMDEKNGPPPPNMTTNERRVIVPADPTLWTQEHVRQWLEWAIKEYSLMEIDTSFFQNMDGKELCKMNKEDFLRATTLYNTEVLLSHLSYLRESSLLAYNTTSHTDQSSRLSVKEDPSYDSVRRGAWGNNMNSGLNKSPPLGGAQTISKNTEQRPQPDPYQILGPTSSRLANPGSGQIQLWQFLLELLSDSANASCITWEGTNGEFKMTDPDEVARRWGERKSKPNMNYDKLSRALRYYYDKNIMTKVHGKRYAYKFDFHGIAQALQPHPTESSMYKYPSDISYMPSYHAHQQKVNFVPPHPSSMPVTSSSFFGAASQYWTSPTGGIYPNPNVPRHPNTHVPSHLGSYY
How it was run: (§1)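 Each value of binding signal is a hexamer's read frequency for a factor divided by the same hexamer's frequency in the tag-only sample. Barcoded, bead-captured GST fusions of human transcription factors made in yeast were pooled with that sample and incubated with 200 nmole of a random double-stranded 16-mer DNA library in Tris/NaCl/DTT/glycerol buffer at room temperature for 30 min. Washing, 0.1% formaldehyde crosslinking, proximity ligation, PCR and Illumina NextSeq500 sequencing followed.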

[2] = target: T2, ELK1 (Homo sapiens, UniProt P19419 1-428); settings: protein: recombinant; tags: N-terminal GST; dsDNA, one strand shown
T2 sequence: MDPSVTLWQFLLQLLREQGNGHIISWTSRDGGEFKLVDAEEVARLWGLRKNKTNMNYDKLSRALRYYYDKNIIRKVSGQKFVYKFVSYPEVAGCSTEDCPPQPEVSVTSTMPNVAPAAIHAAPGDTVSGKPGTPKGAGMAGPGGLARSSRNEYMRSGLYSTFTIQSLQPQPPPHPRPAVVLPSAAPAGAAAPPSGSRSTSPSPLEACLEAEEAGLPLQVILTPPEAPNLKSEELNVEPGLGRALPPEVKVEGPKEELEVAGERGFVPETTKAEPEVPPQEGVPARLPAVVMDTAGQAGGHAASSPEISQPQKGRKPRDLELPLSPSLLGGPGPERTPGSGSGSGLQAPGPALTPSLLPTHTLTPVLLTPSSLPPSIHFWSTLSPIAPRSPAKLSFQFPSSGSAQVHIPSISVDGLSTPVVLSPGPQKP
How it was run: as §1

[3] = target: T3, GABPA (Homo sapiens, UniProt Q06546 1-454); settings: protein: recombinant; tags: N-terminal GST; dsDNA, one strand shown
T3 sequence: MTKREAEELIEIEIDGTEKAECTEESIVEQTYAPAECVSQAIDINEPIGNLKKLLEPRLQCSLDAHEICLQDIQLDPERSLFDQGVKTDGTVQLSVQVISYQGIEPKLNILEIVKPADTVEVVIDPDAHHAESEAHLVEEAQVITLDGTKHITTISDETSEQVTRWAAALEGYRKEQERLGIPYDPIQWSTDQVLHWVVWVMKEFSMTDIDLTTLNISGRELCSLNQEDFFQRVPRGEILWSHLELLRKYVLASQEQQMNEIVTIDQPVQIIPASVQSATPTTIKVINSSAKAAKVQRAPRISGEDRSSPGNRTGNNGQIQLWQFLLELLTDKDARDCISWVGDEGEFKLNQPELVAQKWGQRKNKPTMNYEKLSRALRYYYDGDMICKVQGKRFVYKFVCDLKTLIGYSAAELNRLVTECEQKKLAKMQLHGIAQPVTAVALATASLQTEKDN
How it was run: as §1

[4] = target: T4, ERG (Homo sapiens, UniProt P11308 1-479); settings: protein: recombinant; tags: N-terminal GST; dsDNA, one strand shown
T4 sequence: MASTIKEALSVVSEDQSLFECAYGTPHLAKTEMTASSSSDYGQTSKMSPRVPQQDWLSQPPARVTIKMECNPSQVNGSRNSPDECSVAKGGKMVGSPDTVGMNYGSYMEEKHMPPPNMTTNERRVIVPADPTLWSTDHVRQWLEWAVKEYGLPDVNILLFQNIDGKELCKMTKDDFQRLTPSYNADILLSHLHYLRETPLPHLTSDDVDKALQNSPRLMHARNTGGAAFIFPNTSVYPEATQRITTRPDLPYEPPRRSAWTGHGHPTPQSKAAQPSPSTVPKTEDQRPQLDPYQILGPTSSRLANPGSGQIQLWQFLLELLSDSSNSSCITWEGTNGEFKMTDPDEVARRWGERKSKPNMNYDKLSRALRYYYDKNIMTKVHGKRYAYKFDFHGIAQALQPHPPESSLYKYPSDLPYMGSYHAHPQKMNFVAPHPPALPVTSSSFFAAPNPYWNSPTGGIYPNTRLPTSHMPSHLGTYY
How it was run: as §1

[5] = target: ELF1 (Homo sapiens, UniProt P32519 1-619); settings: protein: recombinant; tags: N-terminal GST; dsDNA, one strand shown
How it was run: as §1

[6] = target: T5, EHF (Homo sapiens, UniProt Q9NZC4 1-300); settings: protein: recombinant; tags: N-terminal GST; dsDNA, one strand shown
T5 sequence: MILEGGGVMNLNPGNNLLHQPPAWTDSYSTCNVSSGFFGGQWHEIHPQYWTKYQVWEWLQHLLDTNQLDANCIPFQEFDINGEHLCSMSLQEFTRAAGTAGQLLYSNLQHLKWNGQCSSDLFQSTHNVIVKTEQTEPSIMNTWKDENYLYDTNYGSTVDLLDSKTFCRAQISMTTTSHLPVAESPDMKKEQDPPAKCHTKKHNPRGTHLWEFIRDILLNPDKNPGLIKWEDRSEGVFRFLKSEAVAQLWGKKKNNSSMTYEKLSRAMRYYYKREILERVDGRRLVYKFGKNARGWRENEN
How it was run: as §1

[7] = target: SPI1 (Homo sapiens, UniProt P17947 1-270); settings: protein: recombinant; tags: N-terminal GST; dsDNA, one strand shown
How it was run: as §1

[8] = target: SPIB (Homo sapiens, UniProt Q01892 1-262); settings: protein: recombinant; tags: N-terminal GST; dsDNA, one strand shown
How it was run: as §1

[9] = target: T6, ELK3 (Homo sapiens, UniProt P41970 1-407); settings: protein: recombinant; tags: N-terminal GST; dsDNA, one strand shown
T6 sequence: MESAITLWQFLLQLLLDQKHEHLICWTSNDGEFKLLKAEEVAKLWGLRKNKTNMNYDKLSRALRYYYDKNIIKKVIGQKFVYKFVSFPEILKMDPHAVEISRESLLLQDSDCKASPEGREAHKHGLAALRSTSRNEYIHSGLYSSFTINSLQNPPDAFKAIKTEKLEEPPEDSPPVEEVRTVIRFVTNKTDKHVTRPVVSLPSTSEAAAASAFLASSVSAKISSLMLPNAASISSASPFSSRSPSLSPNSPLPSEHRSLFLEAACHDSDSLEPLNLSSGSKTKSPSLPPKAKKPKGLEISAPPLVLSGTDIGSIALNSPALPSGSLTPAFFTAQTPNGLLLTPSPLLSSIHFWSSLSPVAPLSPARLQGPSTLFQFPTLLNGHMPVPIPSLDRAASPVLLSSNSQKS
How it was run: as §1

[10] = target: T7, FEV (Homo sapiens, UniProt Q99581 1-238); settings: protein: recombinant; tags: N-terminal GST; dsDNA, one strand shown
T7 sequence: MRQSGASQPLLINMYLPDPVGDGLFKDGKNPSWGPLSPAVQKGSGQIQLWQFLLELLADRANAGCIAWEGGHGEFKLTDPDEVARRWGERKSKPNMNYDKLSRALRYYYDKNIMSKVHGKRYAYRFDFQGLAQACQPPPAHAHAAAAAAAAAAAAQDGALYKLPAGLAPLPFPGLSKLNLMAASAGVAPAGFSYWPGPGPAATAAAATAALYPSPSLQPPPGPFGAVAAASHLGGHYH
How it was run: as §1

[11] = target: ETV5 (Homo sapiens, UniProt P41161 1-510); settings: protein: recombinant; tags: N-terminal GST; dsDNA, one strand shown
How it was run: as §1

[12] = target: HSF1 (Homo sapiens, UniProt Q00613 1-529); settings: protein: recombinant; tags: N-terminal GST; chain copies: 3; dsDNA, one strand shown
How it was run: as §1

[13] = target: T8, SPIC (Homo sapiens, UniProt Q8N5J4 1-248); settings: protein: recombinant; tags: N-terminal GST; dsDNA, one strand shown
T8 sequence: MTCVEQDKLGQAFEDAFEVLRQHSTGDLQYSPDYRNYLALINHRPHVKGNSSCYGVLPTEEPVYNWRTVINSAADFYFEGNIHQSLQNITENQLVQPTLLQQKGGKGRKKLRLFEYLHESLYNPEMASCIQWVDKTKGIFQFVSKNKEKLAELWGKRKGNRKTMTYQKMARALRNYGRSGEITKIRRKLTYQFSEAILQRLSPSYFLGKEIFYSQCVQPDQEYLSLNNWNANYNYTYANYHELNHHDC
How it was run: as §1

[14] = target: ELF4 (Homo sapiens, UniProt Q99607 1-663); settings: protein: recombinant; tags: N-terminal GST; dsDNA, one strand shown
How it was run: as §1

[15] = target: T9, ELK4 (Homo sapiens, UniProt P28324-2 1-405); settings: protein: recombinant; tags: N-terminal GST; dsDNA, one strand shown
T9 sequence: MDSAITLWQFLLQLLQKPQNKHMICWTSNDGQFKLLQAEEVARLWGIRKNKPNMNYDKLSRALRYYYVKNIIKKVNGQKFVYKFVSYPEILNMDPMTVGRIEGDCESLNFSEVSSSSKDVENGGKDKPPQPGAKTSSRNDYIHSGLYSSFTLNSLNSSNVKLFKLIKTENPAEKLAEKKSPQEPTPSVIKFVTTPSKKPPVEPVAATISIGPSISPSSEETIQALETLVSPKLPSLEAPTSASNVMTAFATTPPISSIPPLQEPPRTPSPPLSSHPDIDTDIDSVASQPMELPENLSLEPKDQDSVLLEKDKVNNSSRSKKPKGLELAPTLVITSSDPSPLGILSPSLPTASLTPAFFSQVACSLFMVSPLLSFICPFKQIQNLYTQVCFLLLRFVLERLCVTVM
How it was run: as §1

[16] = target: T10, ETV2 (Homo sapiens, UniProt O00321 1-342); settings: protein: recombinant; tags: N-terminal GST; dsDNA, one strand shown
T10 sequence: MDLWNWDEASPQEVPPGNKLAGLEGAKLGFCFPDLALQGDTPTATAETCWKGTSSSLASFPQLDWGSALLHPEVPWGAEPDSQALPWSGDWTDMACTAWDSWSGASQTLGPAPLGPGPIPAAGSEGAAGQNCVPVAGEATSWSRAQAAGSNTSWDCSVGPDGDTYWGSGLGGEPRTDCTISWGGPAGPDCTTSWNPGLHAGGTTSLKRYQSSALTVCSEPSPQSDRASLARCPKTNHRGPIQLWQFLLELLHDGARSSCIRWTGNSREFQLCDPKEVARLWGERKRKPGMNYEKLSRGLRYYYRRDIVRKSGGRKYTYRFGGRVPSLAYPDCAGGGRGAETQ
How it was run: as §1

[17] = target: T11, ELF3 (Homo sapiens, UniProt P78545 1-371); settings: protein: recombinant; tags: N-terminal GST; dsDNA, one strand shown
T11 sequence: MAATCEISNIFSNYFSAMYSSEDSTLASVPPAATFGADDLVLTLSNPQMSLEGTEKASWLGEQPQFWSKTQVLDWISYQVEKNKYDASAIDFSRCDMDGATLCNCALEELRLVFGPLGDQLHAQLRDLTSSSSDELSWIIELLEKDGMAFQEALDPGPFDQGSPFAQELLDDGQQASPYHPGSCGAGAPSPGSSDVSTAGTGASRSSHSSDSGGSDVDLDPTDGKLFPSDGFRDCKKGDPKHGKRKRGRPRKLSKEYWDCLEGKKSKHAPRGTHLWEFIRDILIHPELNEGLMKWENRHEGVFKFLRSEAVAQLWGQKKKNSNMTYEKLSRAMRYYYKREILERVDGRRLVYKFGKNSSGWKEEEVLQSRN
How it was run: as §1

[18] = target: CRX (Homo sapiens, UniProt O43186 1-299); settings: protein: recombinant; tags: N-terminal GST; dsDNA, one strand shown
How it was run: as §1

[19] = target: ETV1 (Homo sapiens, UniProt P50549 1-477); settings: protein: recombinant; tags: N-terminal GST; dsDNA, one strand shown
How it was run: as §1

Chain of ETV1 (P50549 whole entry): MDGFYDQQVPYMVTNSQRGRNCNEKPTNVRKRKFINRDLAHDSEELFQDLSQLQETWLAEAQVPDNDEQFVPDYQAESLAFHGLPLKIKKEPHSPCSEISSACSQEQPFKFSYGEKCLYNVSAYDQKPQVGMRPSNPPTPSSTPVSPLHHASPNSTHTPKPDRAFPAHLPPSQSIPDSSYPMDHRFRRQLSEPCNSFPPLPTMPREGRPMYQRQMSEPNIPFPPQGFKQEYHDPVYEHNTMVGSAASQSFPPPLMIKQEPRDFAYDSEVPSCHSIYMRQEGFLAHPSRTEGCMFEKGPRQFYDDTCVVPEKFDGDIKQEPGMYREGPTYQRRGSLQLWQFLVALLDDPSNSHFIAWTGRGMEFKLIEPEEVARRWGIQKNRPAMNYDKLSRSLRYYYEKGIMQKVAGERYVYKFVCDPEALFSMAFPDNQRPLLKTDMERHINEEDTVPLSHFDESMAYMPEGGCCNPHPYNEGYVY
Chain of ELF1 (P32519 whole entry): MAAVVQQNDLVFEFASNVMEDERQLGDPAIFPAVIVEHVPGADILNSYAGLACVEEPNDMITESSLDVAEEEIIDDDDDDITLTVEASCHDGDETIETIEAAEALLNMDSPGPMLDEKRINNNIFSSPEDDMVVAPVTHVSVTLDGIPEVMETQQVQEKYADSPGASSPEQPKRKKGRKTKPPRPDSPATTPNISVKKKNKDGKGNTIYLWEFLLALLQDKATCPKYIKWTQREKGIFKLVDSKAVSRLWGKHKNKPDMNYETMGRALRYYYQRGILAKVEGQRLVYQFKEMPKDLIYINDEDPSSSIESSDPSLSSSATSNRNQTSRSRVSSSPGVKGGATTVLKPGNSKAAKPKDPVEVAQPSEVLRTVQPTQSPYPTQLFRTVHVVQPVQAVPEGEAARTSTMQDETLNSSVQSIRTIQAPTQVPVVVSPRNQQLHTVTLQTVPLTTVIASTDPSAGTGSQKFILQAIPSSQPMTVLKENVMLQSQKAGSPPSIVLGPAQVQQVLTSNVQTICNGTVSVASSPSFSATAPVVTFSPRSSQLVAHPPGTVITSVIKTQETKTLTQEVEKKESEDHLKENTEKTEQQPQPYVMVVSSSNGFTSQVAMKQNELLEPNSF
Chain of ELF4 (Q99607 whole entry): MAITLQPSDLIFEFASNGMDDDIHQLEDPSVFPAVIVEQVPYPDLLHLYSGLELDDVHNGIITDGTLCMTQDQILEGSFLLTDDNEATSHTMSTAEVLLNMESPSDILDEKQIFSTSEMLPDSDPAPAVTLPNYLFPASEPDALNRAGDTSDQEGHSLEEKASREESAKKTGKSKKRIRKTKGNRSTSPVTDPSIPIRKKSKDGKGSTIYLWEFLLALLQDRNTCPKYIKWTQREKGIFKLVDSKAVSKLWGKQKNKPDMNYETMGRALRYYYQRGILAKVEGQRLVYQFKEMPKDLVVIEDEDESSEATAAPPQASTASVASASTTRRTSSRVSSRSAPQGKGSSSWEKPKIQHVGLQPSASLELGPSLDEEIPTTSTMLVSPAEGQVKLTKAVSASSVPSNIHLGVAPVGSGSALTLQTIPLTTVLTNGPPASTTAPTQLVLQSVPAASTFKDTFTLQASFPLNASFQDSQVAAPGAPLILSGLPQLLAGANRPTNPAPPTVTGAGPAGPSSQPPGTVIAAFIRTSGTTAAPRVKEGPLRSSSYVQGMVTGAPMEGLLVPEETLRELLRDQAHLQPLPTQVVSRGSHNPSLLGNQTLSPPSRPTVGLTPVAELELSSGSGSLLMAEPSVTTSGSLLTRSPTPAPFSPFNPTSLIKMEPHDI
Chain of ETV5 (P41161 whole entry): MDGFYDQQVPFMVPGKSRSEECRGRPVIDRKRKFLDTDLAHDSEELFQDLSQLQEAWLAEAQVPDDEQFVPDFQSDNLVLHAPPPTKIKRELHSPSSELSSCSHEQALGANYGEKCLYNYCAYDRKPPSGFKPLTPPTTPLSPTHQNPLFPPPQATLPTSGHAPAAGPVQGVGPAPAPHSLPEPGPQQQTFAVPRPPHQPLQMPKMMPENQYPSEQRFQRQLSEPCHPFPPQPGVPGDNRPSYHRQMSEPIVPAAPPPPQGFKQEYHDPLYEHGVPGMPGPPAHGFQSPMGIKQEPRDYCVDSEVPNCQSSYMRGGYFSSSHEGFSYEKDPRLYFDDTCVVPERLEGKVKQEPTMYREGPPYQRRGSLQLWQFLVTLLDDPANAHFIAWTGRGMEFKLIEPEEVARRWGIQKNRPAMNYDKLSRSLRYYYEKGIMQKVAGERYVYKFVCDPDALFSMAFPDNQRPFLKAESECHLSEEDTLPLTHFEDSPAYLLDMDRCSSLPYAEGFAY
Chain of HSF1 (Q00613 whole entry): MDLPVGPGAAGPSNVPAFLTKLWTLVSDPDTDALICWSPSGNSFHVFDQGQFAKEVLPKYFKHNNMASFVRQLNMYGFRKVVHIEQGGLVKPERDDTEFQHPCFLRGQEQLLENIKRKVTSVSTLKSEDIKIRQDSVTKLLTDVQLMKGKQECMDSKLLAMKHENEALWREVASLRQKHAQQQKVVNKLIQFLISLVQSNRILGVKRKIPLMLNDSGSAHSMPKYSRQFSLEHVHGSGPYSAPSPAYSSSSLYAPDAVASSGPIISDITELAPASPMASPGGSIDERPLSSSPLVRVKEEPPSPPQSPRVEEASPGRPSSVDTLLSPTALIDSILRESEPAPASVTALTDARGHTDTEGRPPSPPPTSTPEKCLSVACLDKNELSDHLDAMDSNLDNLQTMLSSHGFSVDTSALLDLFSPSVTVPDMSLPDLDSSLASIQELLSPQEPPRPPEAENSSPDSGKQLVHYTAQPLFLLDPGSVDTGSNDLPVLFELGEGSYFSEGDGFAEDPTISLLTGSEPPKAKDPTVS
Chain of SPIB (Q01892 whole entry): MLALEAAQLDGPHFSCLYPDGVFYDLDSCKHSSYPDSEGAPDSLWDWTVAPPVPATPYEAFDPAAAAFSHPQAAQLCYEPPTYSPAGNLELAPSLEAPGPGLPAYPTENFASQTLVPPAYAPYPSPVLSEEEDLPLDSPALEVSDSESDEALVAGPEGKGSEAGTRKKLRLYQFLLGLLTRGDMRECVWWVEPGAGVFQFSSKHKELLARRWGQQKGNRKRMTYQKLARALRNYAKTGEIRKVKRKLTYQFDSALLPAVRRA
Chain of CRX (O43186 whole entry): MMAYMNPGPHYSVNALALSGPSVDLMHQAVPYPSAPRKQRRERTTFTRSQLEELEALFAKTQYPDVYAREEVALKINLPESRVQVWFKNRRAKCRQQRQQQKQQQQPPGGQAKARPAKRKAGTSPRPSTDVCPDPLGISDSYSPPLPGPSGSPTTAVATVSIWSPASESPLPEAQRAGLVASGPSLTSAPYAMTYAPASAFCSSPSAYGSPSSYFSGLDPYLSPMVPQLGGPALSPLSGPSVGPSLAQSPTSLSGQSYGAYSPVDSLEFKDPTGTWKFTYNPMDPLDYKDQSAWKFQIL

TTCTTC
binding signal [1]: 1.92 fold enrichment (6-mer frequency, TF over GST control) | binding signal [2]: 1.87 fold enrichment (6-mer frequency, TF over GST control) | binding signal [3]: 1.79 fold enrichment (6-mer frequency, TF over GST control) | binding signal [4]: 1.87 fold enrichment (6-mer frequency, TF over GST control) | binding signal [5]: 1.85 fold enrichment (6-mer frequency, TF over GST control) | binding signal [6]: 1.75 fold enrichment (6-mer frequency, TF over GST control) | binding signal [7]: 1.8 fold enrichment (6-mer frequency, TF over GST control) | binding signal [8]: 1.9 fold enrichment (6-mer frequency, TF over GST control) | binding signal [9]: 2.25 fold enrichment (6-mer frequency, TF over GST control) | binding signal [10]: 1.66 fold enrichment (6-mer frequency, TF over GST control) | binding signal [11]: 1.87 fold enrichment (6-mer frequency, TF over GST control) | binding signal [12]: 2.07 fold enrichment (6-mer frequency, TF over GST control) | binding signal [13]: 1.74 fold enrichment (6-mer frequency, TF over GST control) | binding signal [14]: 1.81 fold enrichment (6-mer frequency, TF over GST control) | binding signal [15]: 1.69 fold enrichment (6-mer frequency, TF over GST control) | binding signal [16]: 1.83 fold enrichment (6-mer frequency, TF over GST control) | binding signal [17]: 1.74 fold enrichment (6-mer frequency, TF over GST control) | binding signal [18]: 1.44 fold enrichment (6-mer frequency, TF over GST control) | binding signal [19]: 1.9 fold enrichment (6-mer frequency, TF over GST control)

Reference: PMC7862700, “An all-to-all approach to the identification of sequence-specific readers for epigenetic DNA modifications on cytosine”
